Results as given in PubChem BioAssay.
Activity calls are given as the source filed them.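 The calls were made as follows, unless noted: active = NADPH fluorescence slope more negative than the mean of all samples by about 3 SD, 99.7% confidence; inactive = the rest.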

Key:
[1] = inhibitors of TNFa-induced NFkB p65 translocation, primary screen, imaging, HUVEC, MLSMR starter and 10KST1 sets (AID 438;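 active = inhibition above 20% together with a positive visual image hit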;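 also: compound added about 3h40 before a 20 min TNFalpha stimulation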;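 as to inhibition: signal is the nuclear over cytoplasmic p65 intensity ratio per well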); details: HUVEC TNFa-induced p65 nuclear translocation; cell count: measured here: nuclei count (cytotoxicity indicator), at 2.08 µM; inhibition: at 2 µM, stronger effect = higher value, 0% TNFa-plus-vehicle, 100% no-TNFa wells
[2] = inhibitors of mutant huntingtin aggregation, primary screen, imaging, exon1htt(103Q)mCFP cells, high-content imaging (AID 483;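 active = visual image review flags a hit and inhibition of aggregation exceeds 20%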;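 also: compound exposure lasted 3 days before fixation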;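 as to nuclei count: percent of the per-plate median nuclei count of sample wells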); details: exon1htt(103Q)mCFP cell line, aggregate imaging, at 2 µM; inhibition of aggregation: stronger effect = higher value; nuclei count: measured here: cell count, toxicity
[3] = inhibitors of E-selectin induction by TNFa, primary screen, imaging, HUVEC, immunofluorescence, MLSMR starter and 10KST1 sets (AID 487;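 active = visually confirmed hit in the image check and inhibition above 20%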;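 as to inhibition: signal is fraction of cell area covered by stained E-selectin grains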;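 as to nuclei count: 100% = median nuclei count of all wells on the same plate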); details: HUVEC TNFalpha-induced E-selectin immunofluorescence imaging, at 2 µM; inhibition: stronger effect = higher value; nuclei count: measured here: cell number, toxicity
[4] = target: Voltage-gated potassium channel subunit beta-2 (Rattus norvegicus) (UniProt P62483); test: KvBeta enzyme negative modulators, primary screen, biochemical, NADPH fluorescence (AID 622;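 active = fluorescence slope higher than the sample average by over 3 SD, cut at about -0.22 in these data, passing the limit was not always enough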;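 also: slope of raw intensity against log time taken from 70 to 1610 s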); details: recombinant KvBeta, 4-cyanobenzaldehyde reduction, at 10 µM, stronger effect = higher value
Sequence of Voltage-gated potassium channel subunit beta-2 (Rattus norvegicus) (P62483 whole entry, looked up): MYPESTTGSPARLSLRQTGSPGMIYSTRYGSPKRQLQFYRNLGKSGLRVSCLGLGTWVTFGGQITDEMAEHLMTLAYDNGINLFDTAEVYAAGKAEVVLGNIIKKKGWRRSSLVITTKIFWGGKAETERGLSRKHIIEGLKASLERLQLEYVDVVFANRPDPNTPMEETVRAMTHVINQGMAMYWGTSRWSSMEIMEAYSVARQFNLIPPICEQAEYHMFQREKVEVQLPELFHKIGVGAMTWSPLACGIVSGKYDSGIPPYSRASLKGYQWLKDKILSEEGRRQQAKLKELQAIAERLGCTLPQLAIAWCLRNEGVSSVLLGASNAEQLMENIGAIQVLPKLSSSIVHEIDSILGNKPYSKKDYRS

[5] = target: Voltage-gated potassium channel subunit beta-2 (Rattus norvegicus) (UniProt P62483); test: KvBeta positive modulators, primary screen, biochemical, NADPH fluorescence (AID 623); details: Recombinant KvBeta, NADPH fluorescence decrease slope, 10 min; at 10 µM; stronger effect = lower value;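 also: fluorescence intensity change per second fitted from 20 to 320 s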
[6] = target: Alpha-2C adrenergic receptor (Homo sapiens) (UniProt P18825); test: modulators of alpha2C/GIRK thallium flux, primary screen, cell-based, HEK293 alpha2C/GIRK1/2 (AID 624;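 active = fluorescence slope after compound addition differing from the mean of all screened samples at 99.7% confidence, in either direction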;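 also: slope of fluorescence ratio to pre-addition baseline per second over 15 to 24 s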); details: thallium flux BTC fluorescence, at 10 µM, actives lie on both sides
Sequence of Alpha-2C adrenergic receptor (Homo sapiens) (P18825 whole entry, looked up): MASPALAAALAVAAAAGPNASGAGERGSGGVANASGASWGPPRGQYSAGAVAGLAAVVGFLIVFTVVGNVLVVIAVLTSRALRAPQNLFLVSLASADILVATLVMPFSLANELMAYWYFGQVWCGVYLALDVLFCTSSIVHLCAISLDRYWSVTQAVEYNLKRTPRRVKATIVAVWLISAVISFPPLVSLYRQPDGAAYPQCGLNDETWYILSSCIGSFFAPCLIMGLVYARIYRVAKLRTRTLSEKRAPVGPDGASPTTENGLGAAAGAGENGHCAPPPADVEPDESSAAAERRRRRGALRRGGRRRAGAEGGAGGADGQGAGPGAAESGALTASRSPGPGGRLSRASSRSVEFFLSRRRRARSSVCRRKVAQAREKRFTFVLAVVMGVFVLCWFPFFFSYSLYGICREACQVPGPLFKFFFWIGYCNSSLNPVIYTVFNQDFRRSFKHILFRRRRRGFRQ

[7] = inhibitors of Sendai virus-induced IRF3 signaling, primary screen, TLR/RLR signaling modifier project, cell-based, Sendai virus stimulus, luciferase, 10K MLSCN set (AID 602276;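 active = inhibition at or above 50% at 10 µM; inactive = inhibition below 50%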;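 also: firefly luciferase from ISG56 promoter only with Renilla not read in this screen; 0% = Sendai virus plus DMSO and 100% = medium plus DMSO without virus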); details: HEK293 RL24 IRF3 luciferase reporter, at 10 µM, stronger effect = higher value
[8] = inhibitors of poly I:C-induced TLR3 signaling, primary screen, cell-based, poly I:C stimulus, luciferase, 10K MLSCN set (AID 602277;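 active = inhibition of the reporter signal at or above 50%; inactive = inhibition below 50%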); details: HEK293-TLR3 RL24 IRF3 luciferase reporter, at 10 µM, stronger effect = higher value

Row | Compound | cell count [1] | inhibition [1] | inhibition of aggregation [2] | nuclei count [2] [%] | inhibition [3] | nuclei count [3] [%] | fluorescence slope [4] | NADPH fluorescence slope [5] | slope [6] | inhibition [7] | inhibition [8]
1 | O=C(CCn1c(=O)oc2ccccc21)N1CCN(c2ccccc2Cl)CC1 | 570 | 3.9% (inactive) | -52.3% (inactive) | 22.3 | 26.9% (inactive) | 81.9 | -0.379 (inactive) | -2e-05 (inactive) | 0.0037 (inactive) | 49.8% (inactive) | 19.6% (inactive)
2 | Oc1ccc(N2CCN(C(c3ccncc3)c3nnnn3C3CCCC3)CC2)cc1 (stereo unspecified) | 661 | -18.3% (inactive) | -5.2% (inactive) | 101 | -67.5% (inactive) | 115 | -0.502 (inactive) | -4.4e-05 (inactive) | 0.00598 (inactive) | 17% (inactive) | 26.3% (inactive)
3 | CN1CCN(CC(=O)N2c3ccccc3C(C)(c3ccccc3)CC2(C)C)CC1 (stereo unspecified) | 352 | 2.9% (inactive) | -16.5% (inactive) | 74.1 | -183% (inactive) | 146 | -0.353 (inactive) | -6.8e-07 (inactive) | 0.00483 (inactive) | 35.9% (inactive) | 26.8% (inactive)
4 | O=C1c2ccccc2C(Nc2ccc3c(c2)OCCO3)N1Cc1ccc2c(c1)OCO2 (stereo unspecified) | 597 | 3.4% (inactive) | -2.8% (inactive) | 102 | -14.2% (inactive) | 106 | -0.553 (inactive) | -5e-05 (inactive) | 0.00464 (inactive) | 3.99% (inactive) | 50.1% (active)
5 | CCC(=O)N(CCCN(C)C)c1nc(-c2cc(OC)ccc2OC)cs1 | 392 | 7.8% (inactive) | -4.4% (inactive) | 106 | -14.7% (inactive) | 116 | -0.623 (inactive) | -6.2e-05 (inactive) | 0.00293 (inactive) | 19.4% (inactive) | 27% (inactive)
6 | O=S(=O)(NCc1ccccc1)c1ccc2c(c1)OCCO2 | 454 | -10.7% (inactive) | -10.8% (inactive) | 100 | -117% (inactive) | 121 | -0.599 (inactive) | -3.9e-05 (inactive) | 0.00569 (inactive) | -0.346% (inactive) | -1.95% (inactive)
7 | COc1ccc(OC)c(S(=O)(=O)N2CCC(C(=O)NCC3CCCO3)CC2)c1 (stereo unspecified) | 268 | 1.3% (inactive) | 10.7% (inactive) | 100 | -34.4% (inactive) | 115 | -0.352 (inactive) | 2.2e-05 (inactive) | 0.00611 (inactive) | 14.9% (inactive) | 20.2% (inactive)
8 | CCc1ccccc1NC(=O)c1cnc2n(c1=O)CCS2 | 582 | -3.9% (inactive) | -4.9% (inactive) | 94.6 | -4.7% (inactive) | 117 | -0.494 (inactive) | -1.7e-05 (inactive) | 0.00691 (inactive) | 12.7% (inactive) | -13.2% (inactive)
9 | Cc1cc(=O)n2nc(N3CCCC(C(=O)N4CCN(C)CC4)C3)sc2n1 (stereo unspecified) | 465 | -0.8% (inactive) | 19.6% (inactive) | 92.4 | -186% (inactive) | 126 | -0.313 (inactive) | -3.4e-05 (inactive) | 0.00576 (inactive) | -7.33% (inactive) | 5.83% (inactive)
10 | Cc1cc(C(=O)Nc2ccccc2C#N)n(-c2ccccc2)n1 | 763 | 7.7% (inactive) | 19.6% (inactive) | 88.3 | 27.3% (inactive) | 108 | -0.556 (inactive) | 2.9e-05 (inactive) | 0.00747 (inactive) | -2.18% (inactive) | 20.7% (inactive)
11 | COc1ccc(-c2cc3c(=O)n(CC(=O)NC4CCN(Cc5ccccc5)CC4)ncn3n2)cc1 | 296 | 2.8% (inactive) | 0.5% (inactive) | 91.9 | 2.5% (inactive) | 90.8 | -0.404 (inactive) | -4.1e-05 (inactive) | 0.00479 (inactive) | -14.7% (inactive) | -13.3% (inactive)
12 | N#Cc1nc(-c2ccco2)oc1NCCc1ccccc1 | 686 | -7.5% (inactive) | -10.1% (inactive) | 88.8 | -3% (inactive) | 107 | -0.463 (inactive) | -4.3e-05 (inactive) | 0.0039 (inactive) | -33.8% (inactive) | -56.1% (inactive)
13 | COc1ccc(-n2c(SCC(=O)c3c(N)n(C)c(=O)n(C)c3=O)nc3ccccc32)cc1 | 735 | 1.4% (inactive) | 10.2% (inactive) | 110 | -35.8% (inactive) | 106 | -0.581 (inactive) | -4.1e-05 (inactive) | 0.00517 (inactive) | 10.6% (inactive) | 14.8% (inactive)
14 | CC(=O)NC(=O)NC1CSCC1OC(C)=O (stereo unspecified) | 590 | 1.2% (inactive) | 23.1% (inactive) | 99 | -110% (inactive) | 132 | -0.445 (inactive) | -1.3e-05 (inactive) | 0.00811 (inactive) | 11% (inactive) | 12% (inactive)
15 | COC(=O)c1ccc2c(=O)n(CC3CCCO3)c(=S)[nH]c2c1 (stereo unspecified) | 548 | 16% (inactive) | -9.1% (inactive) | 92.8 | -137% (inactive) | 94.3 | -0.478 (inactive) | -2.8e-05 (inactive) | 0.00617 (inactive) | 14.9% (inactive) | 12.3% (inactive)
16 | Cc1oc(-c2ccccc2Cl)nc1CSCC(=O)N1CCCC1 | 319 | 9.3% (inactive) | 19.4% (inactive) | 91.6 | 62.6% (active) | 102 | -0.572 (inactive) | 5.9e-06 (inactive) | 0.00514 (inactive) | -10.3% (inactive) | 8.17% (inactive)
17 | Cc1ccc2cc(CN(CCN3CCCC3)C(=O)Nc3ccc(F)cc3)c(=O)[nH]c2c1C | 540 | -29.6% (inactive) | -45.2% (inactive) | 109 | -47.4% (inactive) | 111 | -0.587 (inactive) | 2.1e-05 (inactive) | 0.00603 (inactive) | 3.48% (inactive) | 16.1% (inactive)
18 | COc1ccc(C(=O)N2CCN(C(=O)c3ccco3)CC2)cc1OC | 546 | -3.9% (inactive) | -2.2% (inactive) | 108 | -184% (inactive) | 199 | -0.401 (inactive) | -3.4e-05 (inactive) | 0.00558 (inactive) | 13.2% (inactive) | 13.7% (inactive)
19 | C=CCn1c(SC(C)C(=O)NC2(C#N)CCCCC2)nnc1-c1ccc(OC)cc1 (stereo unspecified) | 612 | 9.9% (inactive) | 6.2% (inactive) | 95 | -154% (inactive) | 94 | -0.594 (inactive) | -3.3e-05 (inactive) | 0.00361 (inactive) | 22.5% (inactive) | 21.6% (inactive)
20 | CCOC(=O)c1[nH]c(C)c(C(=O)Nc2ccc(Cl)cc2)c1C | 709 | -1.6% (inactive) | -32.6% (inactive) | 89.1 | -32% (inactive) | 114 | -0.591 (inactive) | 2.4e-05 (inactive) | 0.00669 (inactive) | 6.23% (inactive) | -11% (inactive)
21 | CCOc1ccc2ccccc2c1C(=O)N1CCN(c2ccccc2)CC1 | 287 | -3% (inactive) | 41.9% (inactive) | 15.6 | 44.7% (inactive) | 64.1 | -0.423 (inactive) | -1.3e-05 (inactive) | 0.0036 (inactive) | 46.4% (inactive) | 56.3% (active)
22 | O=C(NCc1cccs1)C1CCCN(c2ncccn2)C1 (stereo unspecified) | 404 | -3% (inactive) | 13.4% (inactive) | 96.8 | -10.2% (inactive) | 123 | -0.5 (inactive) | -1.3e-05 (inactive) | 0.00547 (inactive) | 12.7% (inactive) | 9.11% (inactive)
23 | Cn1c(=O)cc(NCCc2ccccc2)[nH]c1=O | 304 | 3.4% (inactive) | -8% (inactive) | 116 | -199% (inactive) | 156 | -0.43 (inactive) | -0.0001 (inactive) | 0.00647 (inactive) | 7.54% (inactive) | 27.3% (inactive)
24 | CCc1nnc2n1N=C(c1ccc(-c3ccc(Cl)cc3Cl)o1)CS2 | 480 | 3.3% (inactive) | -48.4% (inactive) | 102 | -6.7% (inactive) | 105 | -0.607 (inactive) | 1.7e-05 (inactive) | 0.00636 (inactive) | 6.74% (inactive) | 10.2% (inactive)
25 | N#CC1=C(N)SC(N)=C(C#N)C1c1ccc(C(F)(F)F)cc1 | 520 | -1.5% (inactive) | -11.9% (inactive) | 114 | -69.1% (inactive) | 187 | -0.472 (inactive) | 2.9e-05 (inactive) | 0.00688 (inactive) | -1.4% (inactive) | -49.4% (inactive)
26 | CCN1C(=O)c2cccc3c(NC(=O)c4ccc5c(c4)OCCO5)ccc1c23 | 563 | 0.5% (inactive) | 4.6% (inactive) | 87.1 | 18% (inactive) | 90.9 | -0.48 (inactive) | -5.7e-06 (inactive) | -0.00194 (inactive) | 7.48% (inactive) | 17% (inactive)
